Bioassay records from PubChem.
Most compounds without a hit are left out; they make up all but 7% or so of the library.
D3 antag = blocks the human D3 dopamine receptor | P35462 | D3R cells, DiscoveRx beta-arrestin luminescence, antagonist mode; active compounds read low | hit rate 2.5% among 360,000 | max response, negative = inhibition, % | AID 652054; in the data active means max response below about -50%; inconclusive means no clear call, values can overlap the other calls; further: on the % scale 0 is the no-effect control and ±100 the full control effect
Target sequence (P35462 whole entry, looked up): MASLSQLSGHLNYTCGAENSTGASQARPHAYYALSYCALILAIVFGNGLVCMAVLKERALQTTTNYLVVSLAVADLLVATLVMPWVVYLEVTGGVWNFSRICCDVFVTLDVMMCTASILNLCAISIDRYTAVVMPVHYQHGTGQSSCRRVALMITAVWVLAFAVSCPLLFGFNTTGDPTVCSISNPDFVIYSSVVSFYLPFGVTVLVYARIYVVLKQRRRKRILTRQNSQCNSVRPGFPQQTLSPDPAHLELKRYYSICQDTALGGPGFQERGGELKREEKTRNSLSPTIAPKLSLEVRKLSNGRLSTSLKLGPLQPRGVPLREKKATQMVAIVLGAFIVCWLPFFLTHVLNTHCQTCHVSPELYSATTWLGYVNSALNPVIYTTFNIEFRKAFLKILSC
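Cells expressing the human receptor were seeded at 1500 cells/well, incubated overnight at 37 degrees C in 5% CO2, then exposed to library compounds with dopamine controls for 90 minutes at 37 degrees C before luminescent detection.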
IL-1B inflam inh = inflammasome signaling inhibition, IL-1 beta readout; THP-1 LPS/ATP IL-1B secretion, AlphaLISA, 16 h; active compounds read low; activity change, % at 57.5 µM; hit rate 4.7% among 360,000; AID 743279; in the data active means activity change below about -50%; inconclusive means mostly about -30% to -49%; further: on the % scale 0 is the no-effect control and ±100 the full control effect
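Secreted IL-1B measured by AlphaLISA bead assay after 16 h compound exposure of THP-1 cells; compounds (final up to 57.5 uM) added 1 h before LPS (250 ng/mL) and ATP (1.25 mM) stimulation; lower signal means less secretion.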
ATXN2 expr inh = ATXN2 expression inhibition; HEK-293 ATXN2-luciferase reporter, luminescence, 24 h; Potency, µM (doses to about 57 µM), for inactives: at the top dose activity change, negative = inhibition, usual class: inhibitors; hit rate 0.72% among 360,000; further: potency means the concentration at half of the fitted maximal effect; on the % scale 0 is the no-effect control and ±100 the full control effect; nearly all actives have a fitted effect of over 55% in size
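qHTS (up to 57 uM final) was run with 24 h compound exposure of reporter cells at 37 °C. Each well was multiplexed: SteadyGlo luminescence measured ATXN2-luciferase expression after a fluorogenic Gly-Phe-AFC viability readout (25 uM final).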
S2 tox = reduces viability in counter-screen for ATXN expression inhibitors | Potency, µM (series often up to 56.7 µM), most hits filed as cytotoxic | S2 cells (HEK-293 line with an ATXN2-luciferase reporter) viability, CellTiter-Fluor protease fluorescence, 24 h | AID 651635 | hit rate 0.49% among 400,000; further: potency means the concentration at half of the fitted maximal effect; nearly all actives have a fitted effect of over 40% in size
a7 integrin act = activates integrin-mediated alleviation for muscular dystrophy | alpha7betagal myoblasts, beta-gal FDG fluorescence, 48 h | Potency, µM (series often up to 38.3 µM), without a hit: at the highest dose activation, actives largely listed as activators | hit rate 0.064% among 350,000;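 further: potency means the concentration at half of the fitted maximal effect; 100% = response of the positive control SU9516; nearly all actives have a fitted effect of over 60% in size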
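Alpha7betagal+/- myoblasts (passage 13) were plated 16-24 hr, then exposed to compounds (1:260 dilution of DMSO stock) for 48 hours at 37C. After MPER lysis, β-galactosidase reporter activity was read as FDG fluorescence (ex 480/em 540) after 30 minutes.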
D3 ag = D3 dopamine receptor (human) agonism; P35462; D3R DiscoveRx beta-arrestin cells, luminescence, 90 min; max activation, %; hit rate 0.58% among 410,000; in the data active means max activation above about 30%; further: 0% is about no effect
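Agonist-mode cell screen: cells plated at 1500/well and incubated overnight at 37 °C, then exposed to library compounds for 90 min at 37 °C. Detection reagent was added for 30–60 min at room temperature, and luminescence was read.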
* marks the source's active call; other numbers are inactive results; i = inactive; ? = inconclusive; . = not tested or not shown; ! = not active in a repeat; [ ] = remark or other dose. Unless noted, the call rests on the fitted dose curve; in most records, active means well fitted curve in the direction sought with a large enough effect; inconclusive means small, poorly fitted or top-dose-only effect, or another doubt; inactive means no such curve, though single readings can be large; an effect the other way counts as inactive or inconclusive.

SMILES | D3 antag | IL-1B inflam inh | ATXN2 expr inh | S2 tox | a7 integrin act | D3 ag
OCCNc1nc2nonc2nc1NCCO | -5 | 1 | . | i | -5% | 2
Cc1c(NN=C(C#N)C#N)c(=O)n(-c2ccccc2)n1C | -1 | -61* | -17%[11.3 µM] | i | 32% | 6
Cc1cccc(-c2nnc(NC(=O)c3ccc(Cl)cc3)o2)c1 | -97* | 66 | ? | i | -27% | -18
Cc1ccccc1CCNC(=O)c1ccc2c(c1)c(C)c(C)n2Cc1ccccc1 | . | . | . | . | . | -17
CCN1CCN(Cc2ccc(NC(=O)c3cc(NC(=O)c4cncc(-c5cccs5)c4)cc(OC)c3)cc2C(F)(F)F)CC1 | -24 | -104*! | 25µM*! | 35µM* | -58% | -5
CCCCc1c(CCC)c(=N)c2ccccc2n1C | -73* | -77* | -21% | i | -63% | 0
O=C(O)CCc1ccc(-c2ccc(Cl)cc2)n1CCC(=O)O | 8 | 2 | 5% | i | 0% | 3
COc1ccc2[nH]c3c(=O)n(CCCCC(=O)NCCN4CCCC4)c(=S)[nH]c3c2c1 | -96* | -19 | 0% | i | 18% | -33
Cc1ccc(C(=O)N2c3ccc(C)cc3C(C)(c3ccccc3)CC2(C)C)cc1 (stereo not given) | . | . | . | . | . | 2
O=S1(=O)CC(O)C(Nc2ccccc2Cl)C1 (stereo not given) | 15 | 8 | 1% | i | 22% | -1
Cc1cc(C(=O)CSc2nc3ccc(Cl)cc3[nH]2)c(C)n1C | -6 | -6 | 6% | i | -4% | 33*
O=C(Nc1cc(S(=O)(=O)Nc2ccc(Cl)cc2)ccc1O)c1ccc(S(=O)(=O)N2CCCCCC2)cc1 | -50* | -1 | -32% | i | -31% | -17
CC(C)N(C(=O)[C@H]1C[C@H](CC(=O)NCCCn2ccnc2)C(=O)N2CCc3c([nH]c4cc(-c5ccco5)ccc34)[C@]12C)C(C)C | 7 | 0 | 10% | i | 17% | -2
O=C(CC(=O)c1ccccc1)Nc1ccc(Cl)cc1 | -2 | -77* | 38% | i | 5% | -5
CCc1ccc(S(=O)(=O)Nc2c(NC3CCCCC3)c3ccccc3oc2=O)cc1 | 2 | -63* | -12% | i | 0% | 4
Cc1ccc(C(=O)N2CCC(C(=O)c3ccc(F)cc3)CC2)cc1 | 0 | -1 | . | i | ? | 1
CCOC(=O)/C(=N/Nc1ccc(Cl)cc1)S(=O)(=O)c1ccccc1 | -9 | -69* | 6% | i | -1% | -11
Cc1cc(C(=O)NNC(=O)/C=C/c2ccccc2Cl)c(C)o1 | -6 | -3 | 3% | i | -4% | 3
O=C(COc1ccc(S(=O)(=O)N2CCOCC2)cc1)NCCCn1ccnc1 | -9 | 13 | -4% | i | -21% | -27
COCCNC(=O)/C(C#N)=C/c1ccc(N2CCOCC2)o1 | -6 | -10 | 1% | i | 12% | -2
CC(=O)OCC(=O)[C@@]12OC(C)(C)O[C@@H]1C[C@H]1[C@@H]3C[C@H](F)C4=CC(=O)C=C[C@]4(C)[C@@]3(F)[C@@H](O)C[C@@]12C | 22 | ? | -9% | ? | . | 15
Cc1cc(C(=O)NNC(=O)c2cccc(C(F)(F)F)c2)no1 | -17 | -3 | . | i | ? | -10
Fc1ccccc1NC(=S)NNc1ncc(C(F)(F)F)cc1Cl | -25 | -20 | ? | i | -6% | -8
O=C1N(c2ccccc2)C2CS(=O)(=O)CC2N1c1ccc(Cl)c(Cl)c1 (stereo not given) | 12 | -55* | -5% | i | 11% | 1
COc1ccc(NC2CCCN(C(=O)c3ccc(OC)cc3OC)C2)cc1 (stereo not given) | -11 | 0 | -2% | i | 31% | -7
SMILES | D3 antag | IL-1B inflam inh | ATXN2 expr inh | S2 tox | a7 integrin act | D3 ag
NC(=O)c1c(NC(=O)CN2CCN(S(=O)(=O)c3ccccc3)CC2)sc2c1CCC2 | 6 | -51* | -18% | i | 16% | 2
COc1ccccc1N1CCN(C(=O)c2ccc3[nH]c4c(c3c2)CC(C)CC4)CC1 (stereo not given) | 2 | -94* | . | i | -53% | 5
O=C(NCc1cccc(Cl)c1)c1ccc(S(=O)(=O)Nc2cccc(C(F)(F)F)c2)cc1 | 0 | -78* | -6% | i | ? | -24
O=C(N/N=C/C=C/c1ccccc1)c1cc(C2CC2)[nH]n1 | 6 | -54* | 2% | i | 3% | -1
Cc1ccc(-c2onc3ccc(C(=O)/C=C/N(C)C)cc23)cc1 | 7 | -25 | 3% | ? | 3.5µM* | 11
O=C(NCc1ccncc1)C1CCN(S(=O)(=O)Cc2ccccc2)CC1 | -7 | -64* | 10% | i | 22% | 0
COC(=O)c1nnn(-c2nonc2N)c1CSCCO | -11 | 8 | -6% | i | 16% | -7
Clc1ccc(-c2nnc(N3CCOCC3)o2)cc1 | 9 | 35 | 31% | i | 26% | 10
COC(=O)c1ccc(C)c(NC(=O)c2ccc(CN3CCc4ccccc4C3)cc2)c1 | -92* | 32 | ? | i | 4% | -19
C=CCn1c(C)cc(C(=O)CSc2nc3ccccc3o2)c1C | 53 | -80* | 29% | i | -56% | 4
O=C(COC(=O)CC1CCCC1)Nc1ccc(Cl)cn1 | 10 | 0 | 1% | i | 24% | 4
COC(=O)[C@@]12C[C@@H](CC(=O)NCc3ccc(OC)c(OC)c3)C(=O)N(Cc3ccco3)C1=CCC(C)(C)C2 | 19 | -15 | . | . | . | -1
CC1CCN(CC(=O)NCCc2ccc(F)cc2)CC1 | -28 | 3 | -23% | i | 14% | -8
Cc1ccc(S(=O)(=O)N2CCN(C(=O)CCN3C(=O)c4ccccc4C3=O)CC2)cc1C | -14 | -3 | -15% | i | 8% | -1
Cc1ccc(CNCC(O)(c2ccccc2)c2ccccc2)cc1 | 13 | -11 | . | i | 3% | -9
Cc1ccc(NC(=O)CN2C(=O)CSc3ccc(S(=O)(=O)N4CCCCC4)cc32)cc1 | -3 | -89* | -21% | ? | -21% | -5
C[C@@H]1CCCCO[C@H](CN(C)C(=O)Nc2cccc3ccccc23)[C@@H](C)CN([C@H](C)CO)C(=O)c2cc(NC(=O)c3ccccc3)ccc2O1 | ? | -25 | -7% | ? | -22% | -6
N/C(Cc1nc(-c2ccc(F)cc2)cs1)=N\O | 5 | -54* | -1% | i | -4% | 9
O=C(CCCOc1ccccc1)Nc1nccs1 | -57* | -10 | 0% | i | 4% | -4
Fc1ccc(CN2CCC(Cc3ccccc3)CC2)cc1F | ? | 0 | -22% | i | 26% | -17
